# PubChem BioAssay (NCI)
# Compounds without any hit were thinned out: in the full panel of roughly 79,000, 15% have a hit. Unmarked numbers belong to inactive results. Calls of active or inactive are those of the source. Cut-off read from the data, not from the text of the source: active = growth inhibition above about 70%; inactive = the rest.
# How the values were obtained:
# [1] = NCI Yeast Anticancer Drug Screen. Data for the mec2-1 strain (AID 157); settings: S. cerevisiae mec2-1 strain, active compounds read high
# Summary of the method: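 Strain: mec2-1 (DNA repair/cell cycle alteration). Compound exposure, then growth measured; inhibition expressed relative to vehicle.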
# [2] = NCI Yeast Anticancer Drug Screen. Data for the rad14 strain (AID 159);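 note: 0% = growth of vehicle-treated control cultures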; settings: S. cerevisiae rad14 strain growth inhibition, active compounds read high
# Summary of the method: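 Test compounds were applied to a repair-deficient yeast strain. Its growth was then compared with that of cultures given vehicle alone, and inhibition was expressed relative to those controls.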
# [3] = NCI Yeast Anticancer Drug Screen. Data for the sgs1 mgt1 strain (AID 161);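 note: 0% = growth of cultures given vehicle only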; settings: S. cerevisiae sgs1 mgt1 strain, active compounds read high
# Summary of the method: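 Test agents were incubated with a DNA-repair-mutant yeast strain. Growth was then read and compared against vehicle-treated controls.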
# [4] = NCI Yeast Anticancer Drug Screen. Data for the CLN2oe strain (AID 163);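 note: 0% = growth of vehicle-only control cultures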; settings: S. cerevisiae CLN2oe strain, active compounds read high
# Summary of the method: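 Growth of a genetically modified yeast strain is measured after compound exposure and compared with cultures given vehicle alone.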
# [5] = NCI Yeast Anticancer Drug Screen. Data for the cln2 rad14 strain (AID 165);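 note: 0% = growth equal to vehicle treated cultures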; settings: S. cerevisiae cln2 rad14 strain, active compounds read high
# Summary of the method: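 Compounds are applied to the cln2 rad14 yeast strain, and growth is then compared with that of vehicle-treated cultures to give inhibition.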
# [6] = NCI Yeast Anticancer Drug Screen. Data for the bub3 strain (AID 167); settings: S. cerevisiae bub3 mutant strain, active compounds read high
# Summary of the method: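 Yeast carrying a defined mutation is treated with each compound, and growth is compared with that of vehicle-exposed cells to give inhibition.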
# [7] = NCI Yeast Anticancer Drug Screen. Data for the wt2 strain (AID 169);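 note: 0% = growth of vehicle-treated yeast cultures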; settings: S. cerevisiae wt2 strain growth inhibition, active compounds read high
# Summary of the method: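 This strain belongs to a panel of yeast strains with defined genetic alterations in DNA damage repair or cell cycle control. Compounds are applied, and growth inhibition is measured against vehicle-treated cultures.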
# [8] = NCI Yeast Anticancer Drug Screen. Data for the mlh1 strain (AID 171);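 note: 0% = growth of vehicle-treated control cultures of the same strain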; settings: S. cerevisiae mlh1 strain growth inhibition, active compounds read high
# Summary of the method: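 Growth of the mutant yeast strain after compound exposure, expressed as inhibition relative to vehicle-only controls.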
# [9] = NCI Yeast Anticancer Drug Screen. Data for the sgs1 strain (AID 173);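 note: 0% = growth of vehicle-only control cultures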; settings: S. cerevisiae sgs1 mutant, active compounds read high
# Summary of the method: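 Growth of a yeast strain bearing a defined genetic alteration is measured after compound treatment. Inhibition is expressed relative to vehicle-only controls.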
# [10] = NCI Yeast Anticancer Drug Screen. Data for the mlh1 rad18 strain (AID 175); settings: S. cerevisiae mlh1 rad18 strain growth inhibition, active compounds read high
# Summary of the method: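 Read-out is yeast growth inhibition, calculated against vehicle-only controls. The compound was applied to a strain engineered with DNA damage repair alterations.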
# [11] = NCI Yeast Anticancer Drug Screen. Data for the rad52 strain (AID 147);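 note: 0% = growth of vehicle-treated control cultures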; settings: S. cerevisiae rad52 mutant growth inhibition, active compounds read high
# Summary of the method: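 Compounds are applied to a genetically defined yeast strain lacking normal DNA damage repair, and inhibition of growth is expressed relative to cultures given vehicle only.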
# [12] = NCI Yeast Anticancer Drug Screen. Data for the wt1 strain (AID 149);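 note: 0% = growth of vehicle-treated wt1 cultures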; settings: S. cerevisiae wt1 strain (SPY 50644) growth inhibition, active compounds read high
# Summary of the method: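 wt1 yeast, compound-treated; % growth inhibition vs vehicle control.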
# [13] = NCI Yeast Anticancer Drug Screen. Data for the rad50 strain (AID 155);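 note: 0% = growth of vehicle-only cultures of the same strain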; settings: S. cerevisiae rad50 strain growth inhibition, active compounds read high
# Summary of the method: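 Genetically altered yeast (DNA repair pathway); compound treatment; growth inhibition vs vehicle ctrl.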
# [14] = NCI Yeast Anticancer Drug Screen. Data for the rad18 strain (AID 177); settings: S. cerevisiae rad18 mutant growth inhibition, active compounds read high
# Summary of the method: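 Growth of the mutant yeast strain after compound exposure, normalised to vehicle-only cultures.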
# [15] = at 5.0 µM (retest, dose inferred, filed as 0.5)
# [16] = at 50.0 µM (retest, dose inferred, filed as 5.0)
smiles,measurement,setting,value
c1ccc2c(c1)c1ncccc1c1nccnc21,growth inhibition,[1]; at 100.0 µM,4%
same,growth inhibition,[2]; at 1.2 µM,3%
same,growth inhibition,[2]; at 3.7 µM,3%
same,growth inhibition,[2]; at 11.0 µM,23%
same,growth inhibition,[2]; at 33.0 µM,16%
same,growth inhibition,[2]; at 100.0 µM,11%
same,growth inhibition,[3]; [15],-60%
same,growth inhibition,[3]; [16],-53%
same,growth inhibition,[3]; at 50.0 µM,0%
same,growth inhibition,[4]; at 1.2 µM,0%
same,growth inhibition,[4]; at 3.7 µM,-5%
same,growth inhibition,[4]; at 11.0 µM,-10%
same,growth inhibition,[4]; at 33.0 µM,-8%
same,growth inhibition,[4]; at 100.0 µM,-7%
same,growth inhibition,[5]; [15],-60%
same,growth inhibition,[5]; [16],-59%
same,growth inhibition,[5]; at 50.0 µM,-40.5%
same,growth inhibition,[6]; at 1.2 µM,4%
same,growth inhibition,[6]; at 3.7 µM,-2%
same,growth inhibition,[6]; [15],-58%
same,growth inhibition,[6]; at 11.0 µM,-1%
same,growth inhibition,[6]; at 33.0 µM,-5%
same,growth inhibition,[6]; [16],-60%
same,growth inhibition,[6]; at 50.0 µM,-0.35%
same,growth inhibition,[6]; at 100.0 µM,-7%
same,growth inhibition,[7]; at 1.2 µM,9%
same,growth inhibition,[7]; at 3.7 µM,14%
same,growth inhibition,[7]; at 11.0 µM,16%
same,growth inhibition,[7]; at 33.0 µM,19%
same,growth inhibition,[7]; at 100.0 µM,22%
same,growth inhibition,[8]; at 1.2 µM,-10%
same,growth inhibition,[8]; at 3.7 µM,-4%
same,growth inhibition,[8]; at 11.0 µM,-2%
same,growth inhibition,[8]; at 33.0 µM,2%
same,growth inhibition,[8]; at 100.0 µM,17%
same,growth inhibition,[9]; at 1.2 µM,-12%
same,growth inhibition,[9]; at 3.7 µM,-14%
same,growth inhibition,[9]; at 11.0 µM,-2%
same,growth inhibition,[9]; at 33.0 µM,3%
same,growth inhibition,[9]; at 100.0 µM,21%
same,growth inhibition,[10]; [15],-97%
same,growth inhibition,[10]; [16],-73%
same,growth inhibition,[10]; at 50.0 µM,33.9%
CC1C(NNc2ccccc2)Oc2cc3c(cc2C1c1ccccc1O)OCO3 (stereo not drawn),growth inhibition,[11]; at 1.2 µM,67%
same,growth inhibition,[11]; at 3.7 µM,99% (active)
same,growth inhibition,[11]; at 11.0 µM,99% (active)
same,growth inhibition,[11]; at 33.0 µM,94% (active)
same,growth inhibition,[11]; at 100.0 µM,94% (active)
same,growth inhibition,[12]; at 1.2 µM,72% (active)
same,growth inhibition,[12]; at 3.7 µM,98% (active)
same,growth inhibition,[12]; at 11.0 µM,99% (active)
same,growth inhibition,[12]; at 33.0 µM,96% (active)
same,growth inhibition,[12]; at 100.0 µM,95% (active)
same,growth inhibition,[13]; at 1.2 µM,12%
same,growth inhibition,[13]; at 3.7 µM,95% (active)
same,growth inhibition,[13]; [15],17%
same,growth inhibition,[13]; at 11.0 µM,98% (active)
same,growth inhibition,[13]; at 33.0 µM,93% (active)
same,growth inhibition,[13]; [16],98% (active)
same,growth inhibition,[13]; at 50.0 µM,86.9% (active)
same,growth inhibition,[13]; at 100.0 µM,92% (active)
same,growth inhibition,[1]; at 1.2 µM,7%
same,growth inhibition,[1]; at 3.7 µM,80% (active)
same,growth inhibition,[1]; [15],34%
same,growth inhibition,[1]; at 11.0 µM,98% (active)
same,growth inhibition,[1]; at 33.0 µM,94% (active)
same,growth inhibition,[1]; [16],97% (active)
same,growth inhibition,[1]; at 50.0 µM,88.2% (active)
same,growth inhibition,[1]; at 100.0 µM,94% (active)
same,growth inhibition,[2]; at 1.2 µM,-4%
same,growth inhibition,[2]; at 3.7 µM,54%
same,growth inhibition,[2]; at 11.0 µM,99% (active)
same,growth inhibition,[2]; at 33.0 µM,93% (active)
same,growth inhibition,[2]; at 100.0 µM,93% (active)
same,growth inhibition,[4]; at 1.2 µM,-1%
same,growth inhibition,[4]; at 3.7 µM,98% (active)
same,growth inhibition,[4]; at 11.0 µM,96% (active)
same,growth inhibition,[4]; at 33.0 µM,90% (active)
same,growth inhibition,[4]; at 100.0 µM,88% (active)
same,growth inhibition,[5]; [15],47%
same,growth inhibition,[5]; [16],97% (active)
same,growth inhibition,[5]; at 50.0 µM,90.8% (active)
same,growth inhibition,[6]; at 1.2 µM,-11%
same,growth inhibition,[6]; at 3.7 µM,68%
same,growth inhibition,[6]; [15],67%
same,growth inhibition,[6]; at 11.0 µM,98% (active)
same,growth inhibition,[6]; at 33.0 µM,93% (active)
same,growth inhibition,[6]; [16],98% (active)
same,growth inhibition,[6]; at 50.0 µM,91.5% (active)
same,growth inhibition,[6]; at 100.0 µM,94% (active)
same,growth inhibition,[7]; at 1.2 µM,51%
same,growth inhibition,[7]; at 3.7 µM,98% (active)
same,growth inhibition,[7]; at 11.0 µM,99% (active)
same,growth inhibition,[7]; at 33.0 µM,96% (active)
same,growth inhibition,[7]; at 100.0 µM,94% (active)
same,growth inhibition,[8]; at 1.2 µM,-6%
same,growth inhibition,[8]; at 3.7 µM,61%
same,growth inhibition,[8]; at 11.0 µM,98% (active)
same,growth inhibition,[8]; at 33.0 µM,94% (active)
same,growth inhibition,[8]; at 100.0 µM,93% (active)
same,growth inhibition,[9]; at 1.2 µM,94% (active)
same,growth inhibition,[9]; at 3.7 µM,99% (active)
same,growth inhibition,[9]; at 11.0 µM,99% (active)
same,growth inhibition,[9]; at 33.0 µM,95% (active)
same,growth inhibition,[9]; at 100.0 µM,95% (active)
same,growth inhibition,[10]; [15],83% (active)
same,growth inhibition,[10]; [16],98% (active)
same,growth inhibition,[10]; at 50.0 µM,91.9% (active)
same,growth inhibition,[14]; at 1.2 µM,12%
same,growth inhibition,[14]; at 3.7 µM,94% (active)
same,growth inhibition,[14]; at 11.0 µM,98% (active)
same,growth inhibition,[14]; at 33.0 µM,91% (active)
same,growth inhibition,[14]; at 100.0 µM,92% (active)
